# Results: PubChem BioAssay (EPA / NIEHS)
# Results filed as inconclusive are left out. Activity calls are given as the source filed them. How the source made its calls: active means hit-call score of the fitted dose curve at least 0.9, where 1 is the maximum; inconclusive means response in the unintended direction; inactive means score below 0.9.
# Columns and labels:
# [1] = molecular target: human c-Jun N-terminal Kinases (JNK2), MAPK9 (gene 5601) (UniProt P45984); assay: NVS_ENZ_hJNK2: NovaScreen (NVS) Enzymatic Assay for human c-Jun N-terminal Kinases (JNK2) (AID 2283171)
# In short: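 Chemicals first tested in duplicate at 25 uM, then in singleton concentration series up to 50 uM, against extracted JNK2 enzyme. Activity loss read by fluorescence with mobility-shift separation 1 h post-dose; DMSO baseline.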
# [2] = molecular target: human LYN Proto-Oncogene, Src family Tyrosine Kinase (LynA), LYN (gene 4067) (UniProt P07948); assay: NVS_ENZ_hLynA: NovaScreen (NVS) Enzymatic Assay for human LYN Proto-Oncogene, Src family Tyrosine Kinase (LynA) (AID 2283173)
# In short: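 Recombinant kinase with fluorescent substrate; product separated from substrate by electrophoretic mobility shift and read 1 h after dosing. Duplicate screen at 25 uM, then concentration-response up to 50 uM; activity scored as signal loss against DMSO.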
# [3] = molecular target: Mitogen-activated protein kinase 3 (Homo sapiens) (UniProt P27361); assay: NVS_ENZ_hMAPK3: NovaScreen (NVS) Enzymatic Assay for human Mitogen-Activated Protein Kinase 3 (MAPK 3) (AID 2283177)
# In short: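 Chemicals were first tested in duplicate at 25 uM, with hits re-run as concentration series (max 50 uM). Recombinant enzyme activity, measured 1 h post-dose in a cell-free format, was read by fluorescence/mobility shift relative to DMSO.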
# Chain of Mitogen-activated protein kinase 3 (Homo sapiens) (P27361 whole entry, looked up): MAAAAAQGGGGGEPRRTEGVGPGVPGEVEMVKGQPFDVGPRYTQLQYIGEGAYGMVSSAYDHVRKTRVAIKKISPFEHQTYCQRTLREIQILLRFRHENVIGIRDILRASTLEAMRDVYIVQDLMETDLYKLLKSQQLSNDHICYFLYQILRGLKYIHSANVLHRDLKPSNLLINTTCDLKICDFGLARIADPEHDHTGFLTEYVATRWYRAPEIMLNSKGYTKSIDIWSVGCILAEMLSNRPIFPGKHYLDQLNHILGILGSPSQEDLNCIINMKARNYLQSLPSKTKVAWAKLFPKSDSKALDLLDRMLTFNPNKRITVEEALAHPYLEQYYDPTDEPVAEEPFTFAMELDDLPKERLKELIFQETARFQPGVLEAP
# Chain of human c-Jun N-terminal Kinases (JNK2), MAPK9 (gene 5601) (P45984 whole entry, looked up): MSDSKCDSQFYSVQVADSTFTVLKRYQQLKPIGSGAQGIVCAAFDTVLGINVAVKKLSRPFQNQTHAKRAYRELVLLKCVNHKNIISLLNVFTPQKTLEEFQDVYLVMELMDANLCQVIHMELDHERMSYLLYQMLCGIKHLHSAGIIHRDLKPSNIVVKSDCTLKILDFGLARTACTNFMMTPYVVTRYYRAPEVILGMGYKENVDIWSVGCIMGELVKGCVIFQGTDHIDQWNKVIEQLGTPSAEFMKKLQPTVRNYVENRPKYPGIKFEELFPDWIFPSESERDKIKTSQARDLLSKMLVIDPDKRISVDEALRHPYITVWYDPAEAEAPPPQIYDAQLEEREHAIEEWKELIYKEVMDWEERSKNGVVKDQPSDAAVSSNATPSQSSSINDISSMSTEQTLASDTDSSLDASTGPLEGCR
# Chain of human LYN Proto-Oncogene, Src family Tyrosine Kinase (LynA), LYN (gene 4067) (P07948 whole entry, looked up): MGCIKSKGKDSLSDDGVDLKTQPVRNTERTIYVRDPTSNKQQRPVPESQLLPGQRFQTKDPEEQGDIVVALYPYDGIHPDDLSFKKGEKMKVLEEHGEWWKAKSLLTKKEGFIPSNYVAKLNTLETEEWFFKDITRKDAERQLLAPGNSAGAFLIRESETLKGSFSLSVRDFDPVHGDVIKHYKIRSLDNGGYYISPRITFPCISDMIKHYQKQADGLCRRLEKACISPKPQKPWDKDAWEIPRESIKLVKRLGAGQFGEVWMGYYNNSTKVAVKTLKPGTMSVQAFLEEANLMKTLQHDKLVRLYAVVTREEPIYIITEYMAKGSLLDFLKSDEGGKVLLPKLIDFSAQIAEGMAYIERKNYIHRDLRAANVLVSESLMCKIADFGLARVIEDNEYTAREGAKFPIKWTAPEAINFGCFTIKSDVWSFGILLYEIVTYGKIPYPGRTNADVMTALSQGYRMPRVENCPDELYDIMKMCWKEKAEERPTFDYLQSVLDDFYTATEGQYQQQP
smiles,measurement,setting,value
NCCO,outcome,[1],inactive
Cc1ccc(C(C)C)c(O)c1,outcome,[1],inactive
CC(=O)Oc1ccccc1C(=O)O,outcome,[2],inactive
O=C(O)CCCCC(=O)O,outcome,[3],inactive
Cc1ccc(Cl)cc1,outcome,[3],inactive
